RORg inh: blocks mouse ROR gamma transcriptional activity. 5.4% of 310,000 active. P51450. Potency, µM (titrated, usually from 53.6 µM), inactives show at the top dose activity change, negative = inhibition, actives largely listed as inhibitors. Drosophila S2 Gal4-RORgamma UAS-luciferase reporter, 20 h; note: potency is the fitted concentration of half-maximal effect; nearly all actives have a fitted effect of over 60% in size
Target sequence (P51450 whole entry, looked up, the tested form may be a part): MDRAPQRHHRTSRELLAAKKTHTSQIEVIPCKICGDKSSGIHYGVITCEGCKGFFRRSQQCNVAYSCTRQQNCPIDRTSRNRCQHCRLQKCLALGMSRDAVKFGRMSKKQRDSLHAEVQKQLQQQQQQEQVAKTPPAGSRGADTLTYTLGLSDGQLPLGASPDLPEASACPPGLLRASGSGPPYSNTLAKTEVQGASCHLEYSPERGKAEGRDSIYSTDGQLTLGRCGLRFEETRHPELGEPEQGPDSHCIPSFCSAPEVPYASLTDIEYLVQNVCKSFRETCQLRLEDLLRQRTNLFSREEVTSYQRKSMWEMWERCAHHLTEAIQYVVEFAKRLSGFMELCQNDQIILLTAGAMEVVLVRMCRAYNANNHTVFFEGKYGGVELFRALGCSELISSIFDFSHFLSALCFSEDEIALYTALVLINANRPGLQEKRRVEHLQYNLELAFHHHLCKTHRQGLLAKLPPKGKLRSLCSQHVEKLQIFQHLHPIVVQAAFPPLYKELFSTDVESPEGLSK
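Using a luciferase readout, inhibitors were identified by reduced reporter activity in Drosophila cells coexpressing a copper-inducible Gal4–ROR gamma fusion and UAS-driven Photinus luciferase, incubated 20 hr after 700 uM copper sulfate.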
ELG1 repair inh: blocks ELG1-dependent DNA repair in HEK293T cells. HEK293T ELG1-luciferase reporter, luminescence, 16 h; DNA damage induced by 5-fluorouridine. AID 504467. 2.3% of 330,000 active. Potency, µM (doses to about 46.1 µM), inactives show top-dose activity change, negative = inhibition, actives largely listed as inhibitors; note: potency is the fitted concentration of half-maximal effect; nearly all actives have a fitted effect of over 55% in size
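DMSO vehicle served as the neutral condition. Each well held 2,000 cells given 5-fluorouridine plus compound; after 16 hr at 37 °C/5% CO2, ONE-Glo was added and luciferase measured 30 min later.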
DT40 TDP1 CPT: DT40-hTDP1 cell growth loss with CPT. chicken DT40 Tdp1-/-;hTDP1 cells + 20 nM CPT, ATP luminescence, 48 h. Potency, µM (titrated, usually from 46.2 µM), inactives show at the top dose activity change, negative = growth inhibition, hits mostly inhibitors. 12% of 420,000 active. AID 686979; note: potency is the fitted concentration of half-maximal effect; nearly all actives have a fitted effect of over 55% in size
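Chicken DT40 Tdp1-/- cells complemented with human TDP1, 400 cells/well, exposed to compounds plus 20 nM camptothecin for at least 48 h at 37 C; viability read as ATP content by CellTiter-Glo luminescence.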
IL-1B inflam inh: inhibitors of inflammasome signaling (IL-1 beta secretion); activity change, % at 57.5 µM; THP-1 LPS/ATP IL-1B secretion, AlphaLISA, 16 h; hits give low values; 4.7% of 360,000 active; in the data active = activity change below about -50%; inconclusive = mostly about -30% to -49%
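Secreted IL-1B measured by AlphaLISA bead assay after 16 h compound exposure of THP-1 cells; compounds (final up to 57.5 uM) added 1 h before LPS (250 ng/mL) and ATP (1.25 mM) stimulation; lower signal means less secretion.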
TDP1 cell noCPT: qHTS for Inhibitors of human tyrosyl-DNA phosphodiesterase 1 (TDP1): qHTS in cells in absence of CPT; DT40 Tdp1-/- hTDP1 cells, no CPT, ATP luminescence, 48 h; Potency, µM (highest dose often 46.2 µM), for inactives: top-dose activity change, negative = growth inhibition, most hits filed as inhibitors; 15% of 420,000 active; note: potency is the fitted concentration of half-maximal effect; nearly all actives have a fitted effect of over 55% in size
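Chicken DT40 Tdp1-/- cells complemented with human TDP1, screened without camptothecin (DMSO vehicle only), 400 cells/well. Compounds pin-transferred, cells incubated at 37 °C for at least 48 hr. Growth read as ATP-dependent luminescence (CellTiter-Glo, 30 min at RT).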
VP16 counter: counter-screen for ROR gamma inhibitors: Gal4-VP16 reporter | Drosophila S2 Gal4-VP16 UAS-luciferase, luminescence, 20 h | Potency, µM (titrated, usually from 53.6 µM), for the others: at the highest dose activity, negative = inhibition, usual class: inhibitors | 3.5% of 310,000 active;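 note: Gal4-VP16 expression switched on by copper sulfate through the metallothionein promoter; potency is the fitted concentration of half-maximal effect; nearly all actives have a fitted effect of over 50% in size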
An asterisk follows results filed as active; ? = inconclusive; . = not tested or not shown; [ ] = another dose, or the depositor's remark. Only some compounds are listed: those with a hit (about 21% of all), similar ones and a draw of the others. Unless noted, calls come from the whole dose curve; as a rule, active = well fitted curve in the direction sought with a large enough effect; inconclusive = small, poorly fitted or top-dose-only effect, or another doubt; inactive = no such curve, though single readings can be large; an effect the other way counts as inactive or inconclusive. % is set by controls: 0 for no effect and ±100 for the full control effect.

SMILES | RORg inh | ELG1 repair inh | DT40 TDP1 CPT | IL-1B inflam inh | TDP1 cell noCPT | VP16 counter
O=C1Nc2c(Cl)cc(Cl)cc2C1=O | . | . | 7.3µM* | -93* | 10µM* | .
CN1C(c2ccc(F)cc2)=CS/C1=C(/C#N)c1nnc(N2CCOCC2)n1-c1ccccc1 | -20% | -25% | ? | -6 | -11% | -1%
N#CCCn1nc(-c2ccccc2)cc1Nc1ccccc1NC(=O)c1cccs1 | ? | ? | ? | -60* | -27% | -12%
O=C1C=C(O)CC2(CCCCC2)C1 | . | . | -5% | 23 | -22% | .
Brc1cccc(CNc2nc3ccccc3n2CCN2CCCCC2)c1 | 4.5µM* | ? | ? | -30 | ? | -20%
CCC1(C2CCN(C(=O)c3ccc(C)cc3C)CC2)NC(=O)N(CCc2scnc2C)C1=O (stereo unspecified) | . | . | -5%[9.04 µM] | . | -19% | .
COc1ccc2c(c1)c1ncn(Cc3ccco3)c(=O)c1n2C | 24% | 16µM* | -5% | -13 | 13µM* | ?
COc1ccc(NC(=O)O/N=C2/CCCc3ccc(OC)cc32)cc1 | -14% | -8% | ? | 11 | ? | 2%
S=C(NCc1ccccc1Cl)Nc1ccccc1Cl | 0.56µM* | -14% | 2% | 0 | 0% | 2.8µM*
Cc1cc(C)c(N(Cc2ccccc2)S(=O)(=O)c2ccc(OCCNC(=O)c3cc4ccccc4o3)cc2)c(C(=O)NO)c1 | 10µM* | . | . | . | . | ?
CCN(CC)S(=O)(=O)c1ccc(Cl)c(NC(=S)NC(=O)C2CCCC2)c1 | . | ? | 23µM* | ? | 18µM* | .
N#Cc1nc(COc2cccc(Cl)c2)oc1NCc1ccco1 | ? | ? | 21µM* | -16 | 18µM* | 19%
O=C(CC1C[C@H](C(=O)N2CCCCC2)[C@@]2(CCc3ccccc3)c3[nH]c4ccccc4c3CCN2C1=O)NCc1ccco1 (stereo partly specified) | . | ? | 13µM* | -60* | 21µM* | .
Cc1cc(C)n(-c2nnc3n2N=C(c2c[nH]c4ccccc24)CS3)n1 | -7% | ? | 21µM* | -10 | 15µM* | -2%
Cc1ccc(C(NC(=O)Cc2cccs2)C(=O)Nc2ccc(C(C)C)cc2)cc1 (stereo unspecified) | . | . | 16µM* | . | ? | .
O=C(NNS(=O)(=O)c1ccccc1[N+](=O)[O-])c1ccc(F)cc1 | -1% | 4% | ? | -11 | 16µM* | -13%
COc1ccc([C@H]2C[C@@H](O)[C@H](n3cc(C4CC4)nn3)CN2C(=O)c2cccs2)cc1 | . | . | -25% | -1 | ? | .
COc1ccccc1CCn1cnc(Cc2cccc(F)c2)c1C(C)C | . | . | ? | 0 | ? | .
Cc1nc([N+](=O)[O-])c(Br)n1CC(=O)c1ccccc1 | 4µM* | -6% | 18µM* | ? | 8.2µM* | ?
O=C(O)c1cccc(OCc2ccccc2Cl)c1 | -25% | ? | 1% | 0 | 0% | -19%
COC(=O)[C@]12CCCCC=C1N(CCC1=CCCCC1)C(=O)[C@H](CC(=O)N1CCC(c3ccccc3)CC1)C2 | . | . | ? | 7 | 16µM* | .
CC(C)C(NS(C)(=O)=O)c1nnc2n1CCN(Cc1ccc(C#CC(C)(C)O)cc1)CC2 (stereo unspecified) | . | . | 3% | . | -24% | .
Cc1ccc2ccccc2c1C(O)c1ncc(-c2ccc(C(F)(F)F)cc2)[nH]1 (stereo unspecified) | . | . | ? | -1 | ? | .
COCCOC(=O)C1=C(C)N(c2ccccc2)C(=O)NC1c1cccc([N+](=O)[O-])c1 (stereo unspecified) | ? | -11% | ? | -2 | ? | 18µM*
Cc1cc(C)n2c(SCC(=O)Nc3ccccc3C#N)nnc2n1 | . | 6% | -15% | 41 | -7% | .
SMILES | RORg inh | ELG1 repair inh | DT40 TDP1 CPT | IL-1B inflam inh | TDP1 cell noCPT | VP16 counter
O=C(c1ccccc1)N1CCN2C(=O)c3ccccc3C12c1ccc(Cl)cc1 (stereo unspecified) | 12% | ? | 21µM* | ? | 18µM* | 15%
Cc1cc(C)cc(NC(=O)CSc2oc(-c3ccco3)nc2S(=O)(=O)c2ccc(Cl)cc2)c1 | . | . | 23µM* | . | ? | .
COc1ccccc1-n1cnc2c(c1=O)c1nc3ccccc3nc1n2-c1ccc(C)cc1 | ? | ? | ? | -1 | ? | -1%
COc1ccc(N=C2S/C(=C\c3ccc(Cl)c([N+](=O)[O-])c3)C(=O)N2CCN(C)C)cc1 | ? | -22% | 21µM* | -61* | 16µM* | -16%
O=C(Oc1cccc(/C=N/Nc2nc(N3CCOCC3)nc(N3CCOCC3)n2)c1)c1ccco1 | 17% | ? | ? | -14 | ? | -3%
N#Cc1ccc(C(=O)Nc2cc(C3CC3)nn2-c2ccccc2)cc1 | . | 1% | -17% | -1 | -28% | .
Cc1ccc2cc(CCNS(=O)(=O)c3ccc(Cl)cc3)c(=O)[nH]c2c1C | 44% | ? | 21µM* | -79* | 23µM* | -15%
COc1ccc(OC)c(C2=NS(=O)(=O)N(C)C(C(=O)NCc3cccs3)=C2)c1 | 3% | -13% | ? | 11 | ? | -5%
CC1CCC/C(=N\NC(=S)NCc2ccccc2)C1 (stereo unspecified) | 11µM* | 0% | -12% | -1 | -10% | ?
COc1ccc(OC)c(CNC(=O)CCCn2nc(C)c3c(C)n(-c4ccc(C)cc4)nc3c2=O)c1 | . | . | 23µM* | . | 21µM* | .
CCNc1nc(NCC)nc(N/N=C(\C)c2ccc(OC)cc2)n1 | 7.1µM* | ? | ? | -16 | ? | ?
Cc1cc(NC(=O)CS(=O)(=O)c2cn(Cc3ccc(F)cc3)c3ccccc23)no1 | ? | ? | 21µM* | -1 | 10µM* | ?
CCOc1ccc(NC(=O)CN(C)C(=O)c2ccc3[nH]c4c(c3c2)CC(C)CC4)cc1OCC (stereo unspecified) | . | ? | ? | -3 | -30% | .
C=CCSC1=N/C(=C\c2cccnc2)C(=O)N1c1ccc(OC)cc1 | -1% | ? | -6% | 12 | ? | -5%
CSc1ccc(CCNC(=O)Cn2c(C)c3cnn(-c4ccccc4)c(=O)c3c2C)cc1 | . | . | ? | . | -17% | .
C[C@H]1CN([C@@H](C)CO)C(=O)c2cc(-c3cccc(C#N)c3)cnc2O[C@H]1CN(C)C(=O)c1ccccn1 | . | . | -30% | -3 | ? | .
COc1cccc(CNC(=O)CSc2cc(=O)n(C)c3ccccc23)c1 | -14% | ? | 29% | -19 | 4% | -6%
S=c1ccss1 | 13µM* | . | -13% | . | ? | ?
N#Cc1nc(COc2ccccc2)oc1N1CCCCC1 | ? | ? | ? | -8 | -19% | 9%
